Source: the supplement of paper PMC6555819

What was measured:
Assay in all cases: PBM binding z-score (relative to random genomic background probes); higher = stronger binding; sequences stand for … in GC…GCGATTGACAGCGTAGAATGAAGG
[1] = system: FXR:RXRa (NR concentration 270 nM, RXRa partner concentration 90 nM)
How it was run: (§1)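 Binding z-scores take random background probes as their reference. They come from custom Agilent 4×180K protein-binding microarrays incubated 1 h with ligand-free nuclear receptor dimers, with antibodies against each partner (one per run) detecting binding. Scanned fluorescence was regression-normalized.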

[2] = system: LXRa:RXRa (NR concentration 270 nM, RXRa partner concentration 90 nM)
How it was run: as §1

[3] = system: LXRa homodimer (NR concentration 270 nM)
How it was run: as §1

[4] = system: LXRb:RXRa (NR concentration 270 nM, RXRa partner concentration 90 nM)
How it was run: as §1

[5] = system: LXRb homodimer (NR concentration 270 nM)
How it was run: as §1

[6] = system: PPARa:RXRa (NR concentration 270 nM, RXRa partner concentration 90 nM)
How it was run: as §1

[7] = system: PPARg:RXRa (NR concentration 180 nM, RXRa partner concentration 90 nM)
How it was run: as §1

[8] = system: PPARg:RXRa 270nM:90nM, anti-RXR (NR concentration 270 nM, RXRa partner concentration 90 nM)
How it was run: as §1

[9] = system: PPARg:RXRa 30nM:10nM, anti-RXR (NR concentration 30 nM, RXRa partner concentration 10 nM)
How it was run: as §1

[10] = system: PPARg:RXRa 90nM:30nM, anti-RXR (NR concentration 90 nM, RXRa partner concentration 30 nM)
How it was run: as §1

Sequence	PBM binding z-score [1]	PBM binding z-score [2]	PBM binding z-score [3]	PBM binding z-score [4]	PBM binding z-score [5]	PBM binding z-score [6]	PBM binding z-score [7]	PBM binding z-score [8]	PBM binding z-score [9]	PBM binding z-score [10]
CCTTACGGGTCACGAGGTTATAGCACGACGAGCG	6.74	4.6	0.401	4.02	-0.321	5.94	7.45	6.6	3.13	5.31
TTTTGTAGATCAATAGAGGTTAAGAAAGTGCGCT	0.883	3.94	1.12	1.9	0.26	2.02	0.38	1.37	1.13	1.41
CGTCCAAGGTCAGAGAGCTCAGTGAATGCCGAGT	4.73	2.83	-0.139	1.84	-0.554	3.92	1.95	2.52	0.0748	1.43
TCATATAGGTAAATGCTAGGTGAGAGTCCGATCT	-0.733	0.512	-0.251	0.0109	-0.13	1.05	0.622	1.86	3.39	2.64
CAGCCTAGGTCGGGGCCAGTATAGGAGGAACGTT	-0.375	-0.409	-0.6	-0.47	-1.25	-0.00359	-0.199	-0.885	-1.38	-0.981
ATCTCTACGTAACCAAGTTCAGTGAATGCCGAAC	0.0268	0.0264	0.728	0.389	1.1	0.166	0.223	0.137	0.163	0.36
ATACCAAGGTGATCGTTAGGTCGTTGATACTAAC	1.05	0.551	0.24	0.374	-0.0967	0.452	0.242	0.192	-0.144	-0.131
CGAACTAGCTCAGAACAGGACAGTGAAGGATGAT	-0.682	-0.642	-0.0403	-0.877	-0.565	-0.547	0.544	-0.694	-0.189	-0.609
CAAACTAGGTCACGGGAAGGTCAAAGTCCGCATG	6.63	5.83	4.52	5.56	0.929	6.51	10.1	7.81	6.78	7.95
TGAATGAGGTTAAAGATCAGGGGACGTGGCGTCG	3.07	2.68	-0.153	1.66	1.09	4.35	5.2	6.37	5.28	6.61
ACTTACGGGCCAACGAGGTTATAGCACGCGTATA	0.283	0.557	-0.119	0.645	-0.0337	1.16	0.891	0.372	0.0261	0.602
CCTACTCGGCCATTCAGAGGTCATTGATCATATG	3.34	4.79	7.45	4.25	1.6	3.7	1.05	1.96	0.587	1.31
CGTCCAAGGTCAAGGTTAGTGAAAGAGACTCGAA	6.97	5.24	0.37	3.88	0.41	5.63	5.02	5.18	2.08	4.2
ACTAGCAGGCCAAGTTTGGGTCACTCATACAAAG	0.242	0.317	-0.104	0.786	-0.557	1.28	0.573	0.501	-0.211	-0.146
ACAGACAGGTGATTAAGGTAACTCAGGCTATCAT	0.396	0.0407	-0.11	-0.0714	-0.205	0.176	0.468	0.0075	0.0784	0.0739
TCTGGGAGGACACGAAGGTCAGAGCTTTCCAGAG	1.36	1.16	0.204	1.3	-0.86	1.81	0.579	1.36	1.51	1.53
GATACAGGGTCAGCAAGAGGCCAGAGTATGGAAA	4.96	3.07	-0.295	2.49	-0.626	4.8	3.55	3.6	1.29	2.37
TCAGATAGGTAATACAGGTGAAAGTCGGCATCTA	0.862	1.41	0.032	0.889	0.0501	1.72	0.936	2.37	4.15	3.25
CGTCGAAGGTCAAAGGTCAGTGAAGAGATGACGG	8.44	6.95	3.31	6.62	1.89	7.42	10.4	8.74	7.87	8.95
ATATGTCGGTTAAGGGTCATTCAGGTTGGTTCGC	4.54	4.44	3.12	4.03	1.48	5.44	8.83	8.47	7.13	9.33
ATCTCTAGGTAAAGTTCAGTGAAAGATCGATAGA	1.38	2.08	1.69	1.3	0.964	2.35	3.26	4.38	2.33	3.93
CAAACTAGGTCACAGCGGTCAAAGTCCGTGCGTA	5.25	5.23	5.2	4.06	0.739	5.65	8.85	7.4	5.13	7.02
CGTCAAAGTTCAACTAAGGTACCGTAAAGCACGC	7.12	6.16	4.3	4.18	2.24	5.12	4.93	5.42	2.29	4.15
ATCGAAAGGTCGAATGTGAGTATACCCACCCGAA	4.89	4.01	0.69	3.19	1.37	4.5	2.9	3.02	1.25	1.97
